# Laboratory results as given in PubChem BioAssay AID463115 (University of Pittsburgh Molecular Library Screening Center, 2010).
# Hit rate of the full screen: of about 220,000 compounds, about 130 (0.059%) were called active. Shown is part of a subset that was picked to be rich in actives. A number with no mark means an inactive call. Rule as the data show it: active = inhibition above about 25%; inactive = the rest.
# Molecular target: Furin (Homo sapiens) (UniProt P09958)
# Experiment: human furin inhibitors, primary screen, biochemical, fluorescence intensity (AID 463115)
# Conditions: purified furin, fluorogenic substrate cleavage, stronger effect = higher value; at 30 µM unless noted
# Furin (Homo sapiens), sequence (P09958 108-714 limits assumed): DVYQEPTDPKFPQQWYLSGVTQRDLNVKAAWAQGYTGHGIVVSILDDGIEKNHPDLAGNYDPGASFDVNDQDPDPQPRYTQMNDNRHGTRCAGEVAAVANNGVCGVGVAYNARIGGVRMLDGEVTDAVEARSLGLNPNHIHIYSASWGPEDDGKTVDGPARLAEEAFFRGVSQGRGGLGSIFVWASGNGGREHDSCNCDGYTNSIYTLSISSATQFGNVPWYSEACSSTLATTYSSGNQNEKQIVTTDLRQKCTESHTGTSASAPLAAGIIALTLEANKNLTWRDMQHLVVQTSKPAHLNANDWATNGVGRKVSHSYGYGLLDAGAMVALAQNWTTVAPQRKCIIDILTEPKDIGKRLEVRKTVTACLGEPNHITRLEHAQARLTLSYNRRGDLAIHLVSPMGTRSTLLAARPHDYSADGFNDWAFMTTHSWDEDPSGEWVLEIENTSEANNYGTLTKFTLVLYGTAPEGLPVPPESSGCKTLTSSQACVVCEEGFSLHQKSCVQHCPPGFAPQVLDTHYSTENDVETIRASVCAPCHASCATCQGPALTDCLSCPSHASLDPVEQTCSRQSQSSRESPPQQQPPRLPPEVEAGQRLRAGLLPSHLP
row,SMILES,inhibition
1,Cc1cc2nc(-c3ccc(NC(=O)c4cccnc4)cc3)oc2cc1C,-16%
2,COc1ccc(O)c(C=Nc2cc(C)on2)c1,-25.7%
3,O=C1C=C(c2ccc(Cl)cc2)C(=O)N1Nc1ccccc1,-9.42% [at 20 µM]
4,O=C1CCCc2nn(-c3ccccc3)nc21,-13.3% [at 20 µM]
5,O=C(NC1CCN(Cc2ccccc2)CC1)c1c(F)cccc1F,-12.2%
6,OC(CNCC1CCCO1)Cn1c2ccc(Br)cc2c2cc(Br)ccc21 (stereo not drawn),31.4% [at 20 µM] (active)
7,CCOc1ccc(N2C(=O)/C(=C/c3ccc(C)o3)N(C)C2=S)cc1,3.15%
8,CC1=CC=CN2C1=NC(=O)CC2(C)C(=O)N(CC(=O)NC1CCCC1)c1ccccc1C (stereo not drawn),-22.6%
9,CCn1c(=O)c([N+](=O)[O-])c(NCc2ccc3c(c2)OCO3)c2ccccc21,-12.9%
10,CCc1cc(Br)ccc1NC(=O)C1CCCO1 (stereo not drawn),-9.19% [at 20 µM]
11,O=C(NNc1cc(Cl)ccc1Cl)c1cccnc1Cl,-21.6%
12,CN(C)c1ccc(/C=N/NC(=O)C(O)c2ccc(Br)cc2)cc1 (stereo not drawn),-19%
13,CC(C)(C)NC(=O)/C(=C/c1cccnc1)NC(=O)c1ccco1,-17%
14,Cc1ccccc1NC(=O)Nc1ccccc1N1CCCCC1,-10.3%
15,Cc1c(Br)cc(C(=O)N2CCCCCC2)c(C)c1C,-19.1% [at 20 µM]
16,O=S(=O)(NCC1CCCO1)c1cnc(Cl)c(Cl)c1 (stereo not drawn),-12.9%
17,COc1ccc(C(=O)Nc2c(Cl)cc(Cl)cc2C(=O)N2CCC(C)CC2)cc1,-7.28%
18,CCOC(=O)CCCNC(=O)COC(=O)c1cc(Br)c(Br)s1,-22.9%
19,CCc1ccc(NC(=O)CC2C(=O)NCCN2C(=S)Nc2ccccc2)cc1 (stereo not drawn),-22.7%
20,CSc1nnc(SCc2nc3sc(C(=O)O)c(C)c3c(=O)[nH]2)s1,-6.65%
21,COc1cc([C@H](Cc2ccccc2)NC(C)=O)oc(=O)c1,-28.7%
22,CC1=C[C@H]2Cc3cc(C)cc(C)c3S(=O)(=O)[C@@H]2C=C1,-14.9%

row,SMILES,inhibition
1,CCOc1ncccc1C(=O)OCC(=O)NC1CC1,-17.7%
2,Cc1nc2ccccn2c1C(=O)NN=C1CCN(C)CC1,-16.6%
3,Cc1ccc(/C=C/C(=O)O)cc1S(=O)(=O)N1CCC(Cc2ccccc2)CC1,-29.9%
4,C=Cn1c(C(=O)O)ccc1-c1ccc(OC)cc1,-9.46%
5,NS(=O)(=O)c1ccc(NC(=O)COC(=O)c2ccco2)cc1,-19.1%
6,NC(N)=Nc1nc2ccc(Br)cc2c(=O)[nH]1,-13.8%
7,CCc1cc(C(=O)OC)c(NC(=O)CC2Sc3ccc(C(F)(F)F)cc3NC2=O)s1 (stereo not drawn),-18.6%
8,CCC(=O)Nc1nc2ccccc2n1Cc1ccccc1C,-19.3%
9,C=CCn1c(Cn2nnc3ccccc32)nnc1SCC(=O)N/N=C/c1cc(Br)cc(OC)c1O,1.52% [at 20 µM]
10,Cc1nc(CNS(=O)(=O)c2cc([N+](=O)[O-])ccc2C)cs1,10.1%
11,CC(C)(O)C#Cc1ncc(C(F)(F)F)cc1Cl,-28.4%
12,O=C1N=C(N2CCc3ccccc3C2)S/C1=C\c1ccc(O)cc1,-5.76%
13,O=C(Nc1ccccc1C(=O)N1CCOCC1)c1ccc(Cl)cc1,-16.3%
14,O=C(NCCc1ccccn1)c1cc(-c2ccc(Cl)cc2)nc2ccccc12,-20.1%
15,CCOn1c(=O)c(=O)n(O)c2ccccc21,-4.13%
16,Cc1ccc(C2(C(F)(F)F)N=C3Sc4cc(C)cc(C)c4N3C(=O)N2)cc1 (stereo not drawn),-11.5% [at 20 µM]
17,COc1ccc(CCNC(=O)C(=O)NCc2ccccc2C)cc1OC,-21%
18,CCCCNC(=O)N1CCN(S(C)(=O)=O)CC1,-17.1%
19,O=c1oc2ccccc2cc1-c1cn(-c2ccccc2)c(=S)[nH]1,-34.3%
20,O=C(O)CC/C(=N\NC(=O)c1ccc(F)cc1)c1ccc(Br)cc1,-17.1%
21,Nc1c(NCCc2ccccc2)c2ccccc2oc1=O,-0.514%
22,Cc1cc(C)n(-c2nnc(C)n2NC(=O)c2cccc(Cl)c2)n1,-15.9% [at 20 µM]

row,SMILES,inhibition
1,O=C(NCc1cccnc1)Nc1cccc(NC(=O)NCc2cccnc2)c1F,-13.7%
2,Oc1ccccc1N1CCN(C(=S)NCc2ccccc2)CC1,-19.1%
3,Cc1cccc(-n2c(SCC(=O)Nc3cccc(S(=O)(=O)NC4=NCCCCC4)c3)nc3ccccc3c2=O)c1C,-12.8%
4,O=c1[nH][nH]c(C(F)(F)F)c1C=NCc1ccccc1Cl,-7.43% [at 20 µM]
5,CCN(C(=O)CSc1nnc2ccccn12)C1CCS(=O)(=O)C1 (stereo not drawn),-27.8%
6,CCCOn1c(-n2nc(C)cc2C)nc2ccccc2c1=O,-1.39% [at 20 µM]
7,CCC(C)(C)NC(=O)CN(C(=O)C(=O)Nc1ccc2c(c1)OCCO2)C(C)(C)CC,-14.5%
8,Cc1nc2sc(C(c3ccco3)N3CCC4(CC3)OCCO4)c(O)n2n1 (stereo not drawn),-16.3% [at 20 µM]
9,Clc1ccc(C[n+]2cc(-c3ccccc3)n3c2CCC3)cc1,-20.2%
10,CCCC(=O)NC(C)C(c1cccs1)N1CCN(c2ccccc2)CC1 (stereo not drawn),25.4% [at 20 µM] (active)
11,CC(Sc1nnc(Cc2ccc([N+](=O)[O-])cc2)o1)C(N)=O (stereo not drawn),-20.4% [at 20 µM]
12,Cc1ccc(C(=O)NC(=S)Nc2ccc3[nH]c(=O)[nH]c3c2)cc1C,-13.7%
13,N#Cc1ccccc1NC(=O)COc1c(Br)cc(Br)c2cccnc12,-14.7%
14,O=S(=O)(c1ccc(F)cc1)N1CCN(Cc2ccccc2C(F)(F)F)CC1,-12.9%
15,COc1ccc(OC)c(S(=O)(=O)NCCC(C)C)c1,-25.7%
16,Cc1nnc(SCC(=O)NC2CCCC2)s1,-7.06% [at 20 µM]
17,CCOC(=O)c1nnn2c1nc(N1CCN(c3ccccc3)CC1)c1ccccc12,-23.3%
18,Cc1cc(OC(=O)c2ccccc2Cl)ccc1N1C(=O)CCC1=O,-16%
19,CCOC(=O)/C(C#N)=C\c1c(C)cc(C)c(COC(C)=O)c1C,-3.87% [at 20 µM]
20,CC1(C)CC(=O)C(CC(=O)N2CCC(Cc3ccccc3)CC2)C(=O)C1,-13%
21,CC(CC(=O)O)CC(=O)NNC(=O)c1cccc(Br)c1 (stereo not drawn),4.22%
22,COc1cc(/C=N\NC(=O)c2nonc2N)c(OC)cc1Br,-19.8%

row,SMILES,inhibition
1,Fc1ccc(COc2cccc(-c3n[nH]c(=S)o3)c2)cc1,-11.9%
2,CSCC[C@H](NC(=O)OC(C)(C)C)C(=O)N/N=C/c1cc2ccc(C)cc2nc1Cl,-14.1%
3,CCOC(=O)Cn1c(=O)oc2cc(S(=O)(=O)NCC3CCCO3)ccc21 (stereo not drawn),-8.46%
4,O=C(Nc1cnn(Cc2ccc(Cl)cc2)c1)C1CCCC1,-14.4% [at 20 µM]
5,COc1cc(OC)c(C(=O)OC(C)C(=O)Nc2cc(C(F)(F)F)ccc2Cl)cc1OC (stereo not drawn),-12.3%
6,CCN(CC)c1ccc(NC(=O)C2CCC(CNc3c(N4CCCC4)c(=O)c3=O)CC2)c(C)c1 (stereo not drawn),-28.8%
7,S=C(NN=C1CCN(Cc2ccccc2)CC1)NC1CCCCC1,-25.8%
8,CCCNS(=O)(=O)c1ccc(CCC(=O)N2CCCC2)cc1,-15.5%
9,CSc1ccc(C(=O)C2CCCN(C(=O)c3ccc(C)nc3)C2)cc1 (stereo not drawn),-11.4%
10,CC(NC(=O)Nc1ccccc1)C(c1cccs1)N1CCN(c2ccccc2)CC1 (stereo not drawn),-13.8%
11,O=C(/C=C/NNC(=O)c1cccc(Br)c1)c1ccccc1,0.209% [at 20 µM]
12,CCC(CC)c1nnc(NC(=O)c2nn(C)c(=O)c3ccccc23)s1,-10.6%
13,C=CCn1c(C(C)NC(=O)CC)nc2ccccc21 (stereo not drawn),-10.5% [at 20 µM]
14,Cc1ccc(-n2c(SCC(=O)N/N=C/C=C/c3ccccc3[N+](=O)[O-])nc3ccccc3c2=O)cc1,-14.5%
15,COc1ccc([N+](=O)[O-])cc1NC(=O)COC(=O)/C=C/c1ccco1,-30.9%
16,CC(=O)NC(C)c1nc2ccccc2n1Cc1ccccc1F (stereo not drawn),29.1% [at 20 µM] (active)
17,COc1cccc(OCc2cc(/C=N/NC(=O)c3nc(Cl)c(Cl)c(N)c3Cl)ccc2OC)c1,-20.2% [at 20 µM]
18,O=C(Nc1cccc(Cl)c1)c1cc([N+](=O)[O-])ccc1N1CCN(CCO)CC1,-21.2%
19,COC(=O)CCc1sc(Nc2ccc(Br)cc2)nc1-c1ccc(OC)cc1,-10.8%
20,CC(=O)c1sc(NC(=O)c2cccc3ccccc23)nc1C,-10.7% [at 20 µM]
21,CC1CN(S(=O)(=O)c2ccc(C(=O)NN3CCN(C)CC3)cc2)CC(C)O1 (stereo not drawn),-23.8%
22,COc1ccc2c(CC(=O)OCC(=O)Nc3ccccc3[N+](=O)[O-])coc2c1,-10.8%
